# Measurements published in PubChem BioAssay AID1347156 (National Center for Advancing Translational Sciences (NCATS), 2019).
# Inconclusive results are not listed. Activity calls are given as the source filed them. Calls come from the whole dose curve; as a rule, active = well fitted cell-killing curve with a large enough effect; inconclusive = small, poorly fitted or top-dose-only effect; inactive = flat fitted curve, though single readings scatter.
# Experiment: DAPI mCherry counterscreen qHTS for Zika virus inhibitors; note: nearly all actives have a fitted effect of over 55% in size
# Settings: Vero cells, DAPI nuclear count cytotoxicity, imaging 48-72 h; series mostly up to 32.6 µM
# Text: Assay Submitters (PI): Avindra Nath, Ph.D., National Institute of Neurological Disorders and Stroke (NINDS), Bethesda, MD Radhakrishnan Padmanabhan, Ph.D., Georgetown University (GU), Washington D.C. Zika Virus causes congenital defects, including microcephaly and is associated with Guillain-Barre syndrome, eningoencephalitis and myelitis in infected adult. […] Using a target-based approach, we hope to establish a screening paradigm to uncover novel, cell-active NS2B-NS3 protease (Zika Virus) specific inhibitors from NCATS' collection of small molecules using qHTS. […] Four assay panel was created to identify potential Zika Virus inhibitors. Namely, (1) GU unlinked NS2B-NS3 AMC tagged protease qHTS, (2) GU unlinked NS2B-NS3 Rhodamine tagged protease qHTS, (3) NINDS linked NS2B-NS3 AMC tagged protease qHTS, (4) NINDS linked NS2B-NS3 Rhodamine tagged protease qHTS. Active compounds were re-acquired and re-screened to confirm inhibition. Inhibitors were further screened against various confirmatory and counterscreens in dose response format. […] A DAPI (mCherry counterscreen) which determine Vero cell cytotoxicity was used to exclude false positive compounds. […] Early Translation Branch (ETB) National Center for Advancing Translational Sciences (NCATS), Rockville, MD National Institute of Health (NIH), Bethesda, Maryland
# 384 well ZIKV-mCherry & mCherry DAPI counterscreen: We have developed a new orthogonal imaging assay in 384-well plate format, which uses recombinant virus ZIKV-mCherry in Vero cells. Briefly, 30 microL of Vero cells derived from a green monkey cell line, were dispensed by Multidrop Dispenser into a clear solid bottom black 384 well plate (ultracarrier, Perkin Elmer LifeSciences) at a concentration of 5,000 cells per well. The plate was incubated overnight in a CO2 incubator at 37 degrees C. Compounds were delivered as a 126 nL DMSO solution by Kalypsys pintool transfer. Following compound transfer, 10 microL of ZIKV-mCherry was added at an MOI of 1 and incubated in a CO2 incubator for 48-72 hrs at 37 degrees C. After sufficient incubation of infected cells in test plates, 8 microL of 32% PFA was dispensed into assay plates to fix cells and incubated for 20 min at room temperature. Plates were washed 3 times with PBS using BioTek EL406 microplate washer/dispenser. After washing, 30 microL of PBS with 0.01% TX-100 containing Hoechst dye was dispensed into the each well of the plates for nuclear staining. 384-well plates were imaged on an automated, widefield high content imager (INCell 2200, GE Healthcare) using a 10x/0.45 NA lens and standard DAPI (nuclear stain) and mCherry (cy5) excitation and emission filters. The TIFFs were quantitated using the canned Multi Target Analysis protocol (GE Investigator Workstation software v3.7.2). Briefly, nuclei from the DAPI channel were identified using top hat segmentation and a sensitivity setting of 96 and minimum size area of 35 microm2. A recombinant Zika viral infection was monitored in the Cy5 channel (cells) using a 2 microm collar dilation from the nuclear bitmap. mCherry objects with an average nuclear RFU intensity above 450 (3 stdev above mean negative control wells) were considered "mcherry positive" and data was analyzed by percent infection rate.
# % is set by controls: 0 for no effect and ±100 for the full control effect; potency is the fitted concentration of half-maximal effect.
row,SMILES,Potency
1,C[C@H]1[C@H]2Cc3ccc(O)cc3[C@]1(C)CCN2CCc1ccccc1,22.4 µM (active)
2,CC1=C(O)C(=O)C=C2C1=CC=C1[C@@]2(C)CC[C@@]2(C)[C@@H]3C[C@](C)(C(=O)O)CC[C@]3(C)CC[C@]12C,1.12 µM (active)
3,CC(C)=CCCC1(C)C=Cc2c(O)c3c(c(CC=C(C)C)c2O1)OC12C(=CC4CC1C(C)(C)OC2(C/C=C(/C)C(=O)O)C4O)C3=O (stereo not drawn),3.16 µM (active)
4,O=c1c(O)c(-c2ccc(O)c(O)c2)oc2c(O)c(O)cc(O)c12,inactive
5,N[C@@H](Cc1ccc(Oc2cc(I)c(O)c(I)c2)c(I)c1)C(=O)O,inactive
6,O=C(O)C(=O)c1cn(Cc2ccccc2)c2ccc(-c3ccc(OC(F)(F)F)cc3)cc12,28.2 µM (active)
7,Cc1cc(SCc2sc(-c3ccc(C(F)(F)F)c(F)c3)nc2C)ccc1OCC(=O)O,14.1 µM (active)
8,CC(C)=CCC[C@]1(C)C=Cc2c(O)c3c(c(CC=C(C)C)c2O1)O[C@]12C(=C[C@@H]4CC1C(C)(C)O[C@@]2(C/C=C(/C)C(=O)O)C4=O)C3=O,"1.12 µM [infected with Zika reporter virus, MOI 1] (active)"
9,O=C1OC(c2ccc(O)c(S(=O)(=O)O)c2)(c2ccc(O)c(S(=O)(=O)O)c2)c2c(Br)c(Br)c(Br)c(Br)c21,inactive
10,CN(C)[C@@H]1C(=O)C(C(N)=O)=C(O)[C@@]2(O)C(=O)C3=C(O)c4c(O)cccc4[C@@](C)(O)[C@H]3[C@H](O)[C@@H]12,inactive
11,O=c1oc2ccccc2c(O)c1C(CC(O)c1ccc(-c2ccc(Br)cc2)cc1)c1ccccc1 (stereo not drawn),15.8 µM (active)
12,O=C1C(I)=CC(=C(c2cc(I)c(O)c(I)c2)c2ccccc2C(=O)O)C=C1I,25.1 µM (active)
13,O=c1c(C2CC(c3ccc(-c4ccc(Br)cc4)cc3)Cc3ccccc32)c(O)sc2ccccc12 (stereo not drawn),8.91 µM (active)
14,O=C(Nc1ccc(Br)cc1)c1cc(Br)cc(Br)c1O,8.91 µM (active)
15,O=C(O)c1cc(Oc2ccc(C(F)(F)F)cc2Cl)ccc1[N+](=O)[O-],inactive
16,CCCCCOc1cc2c(cc1-c1cc(/C=C/C(=O)O)ccc1O)C(C)(C)CCC2(C)C,15.8 µM (active)
17,CC(=O)c1c(O)c(C)c(O)c(Cc2c(O)c3c(c(C(=O)/C=C/c4ccccc4)c2O)OC(C)(C)C=C3)c1O,14.1 µM (active)
18,CNc1ccc2oc(C[C@@H]3OC4(CC[C@@H]3C)O[C@H]([C@@H](C)C(=O)c3ccc[nH]3)[C@H](C)C[C@H]4C)nc2c1C(=O)O (stereo partly drawn),1 µM (active)
